High-throughput results from PubChem BioAssay.
KB-3-1 tox = KB-3-1 parental cell cytotoxicity; KB-3-1 viability, CellTiter-Glo ATP luminescence, 72 h; Potency, µM (top dose mostly 46.1 µM), most hits filed as cytotoxic; 400,000 tested, 1.4% active; note: % is set by controls: 0 for no effect and ±100 for the full control effect; nearly all actives have a fitted effect of over 60% in size
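Screening of KB-3-1 cells (DMEM, 10% FBS, phenol-red free) ran from lowest to highest compound concentration; after 72 h at 37 °C viability was read luminescently and curves fitted.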
HT1080 IDH1KD tx = toxicity to HT-1080 IDH1 knockdown cells (counter line); HT-1080 IDH1 knockdown viability, ATP luminescence, 48 h; Potency, µM (doses to about 46.1 µM), for inactives: at the highest dose activity, negative = toxicity, hits mostly cytotoxic; 360,000 tested, 2% active; AID 686971;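 note: 0% = DMSO wells and -100% = cell-free medium wells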
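Cytotoxicity counter-line: IDH1KD HT-1080, 48 h, CellTiter-Glo. Curves classed by r2, magnitude and activity.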
KB-V1 MDR tox = KB-V1 MDR subline cytotoxicity | KB-V1 MDR cells viability, CellTiter-Glo, 72 h | Potency, µM (titrated, usually from 46.1 µM), actives largely listed as cytotoxic | 400,000 tested, 3.4% active | AID 1347076; note: % is set by controls: 0 for no effect and ±100 for the full control effect; nearly all actives have a fitted effect of over 60% in size
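Cells of the MDR subline KB-V1 are plated, dosed with compound at multiple concentrations, and incubated 72 h at 37 degrees C; CellTiter-Glo is then added and luminescence read after 10 min.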
MCF10A rerep = inducers of DNA re-replication in MCF 10A breast cells; AID 624296; Potency, µM (top dose mostly 46.1 µM), for inactives: at the top dose activity, positive = re-replication, actives largely listed as activators; 350,000 tested, 2.9% active; MCF 10A DNA re-replication, Hoechst nuclear intensity, 48 h; note: % of control where 0% means no effect; nearly all actives have a fitted effect of over 50% in size
SW480 rereplic = inducers of DNA re-replication in SW480 colon cancer cells. 340,000 tested, 1.8% active. SW480 DNA re-replication, Hoechst DNA content imaging, 48 h. AID 624297. Potency, µM (doses to about 46.1 µM), inactives show at the top dose re-replication activation, hits mostly activators; note: % of control where 0% means no effect; nearly all actives have a fitted effect of over 55% in size
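Per well, 250 cells were exposed to pinned compound for 48 hr. Nuclear DNA was visualised with Hoechst (40 min, 37 C) and total object intensity recorded by fluorescence scanning.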
HT1080NT lethal = kills 2HG-producing HT-1080-NT fibrosarcoma cells. HT-1080-NT fibrosarcoma viability, CellTiter-Glo ATP luminescence, 48 h. Potency, µM (titrated, usually from 46.1 µM), for inactives: top-dose activity, negative = less viability, usual class: cytotoxic. 360,000 tested, 1.6% active;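 note: NT is the 2HG producing partner of a matched IDH1 knockdown line; 0% = DMSO-treated cells and -100% = media-only wells without cells; nearly all actives have a fitted effect of over 55% in size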
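750 cells/well, RPMI + 5% FBS; 2 h settle, compound pin-transfer, 48 h at 37 degrees C. CellTiter-Glo 10 min RT, luminescence. Normalized to DMSO and media-only wells.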
Active calls of the source: *; [ ] = remark or other dose. In the library only some 8% were active in any assay of this set; here they are far more common. Calls come from the whole dose curve; as a rule, active = well fitted curve in the direction sought with a large enough effect; inconclusive = small, poorly fitted or top-dose-only effect, or another doubt; inactive = no such curve, though single readings can be large; an effect the other way counts as inactive or inconclusive. Potency is the fitted concentration of half-maximal effect.

How did O=C(CSc1nc(-c2ccccc2)no1)N1CCCCC1 do in these assays?
KB-3-1 tox: inactive; KB-V1 MDR tox: inactive

What do the screens show for `CC(C)n1c(=N)c(C(=O)NCCc2ccccc2)cc2c(=O)n3ccccc3nc21`?
KB-3-1 tox: inactive; HT1080 IDH1KD tx: -7%; KB-V1 MDR tox: inconclusive; MCF10A rerep: 13µM*; SW480 rereplic: 23µM*; HT1080NT lethal: -2%

What do the screens show for `S=C(c1cn(CCOc2cccc3ccccc23)c2ccccc12)N1CCCC1`?
KB-3-1 tox: 18µM*; HT1080 IDH1KD tx: -16%; KB-V1 MDR tox: inconclusive; MCF10A rerep: inconclusive; SW480 rereplic: inconclusive; HT1080NT lethal: -1%

Results for COc1ccccc1Nc1nnc(C)c(=O)[nH]1 ?
KB-3-1 tox: inactive; HT1080 IDH1KD tx: -3%; KB-V1 MDR tox: inactive; MCF10A rerep: -3%; SW480 rereplic: -1%; HT1080NT lethal: -2%

What do the screens show for `COc1ccccc1CNC(=O)COC(=O)c1cc(C)nc2ccccc12`?
HT1080 IDH1KD tx: -7%; MCF10A rerep: 6%; SW480 rereplic: -4%; HT1080NT lethal: -1%

How did CN(c1ccccc1)S(=O)(=O)c1ccc(NC(=O)c2ccccc2)cc1 do in these assays?
KB-3-1 tox: inconclusive; HT1080 IDH1KD tx: -3%; KB-V1 MDR tox: inconclusive; MCF10A rerep: 17%; SW480 rereplic: -7%; HT1080NT lethal: 2%

What do the screens show for `CC(=O)Nc1ccc(S(=O)(=O)Nc2nc3ccccc3nc2N2CCc3ccccc3C2)cc1`?
KB-3-1 tox: inactive; HT1080 IDH1KD tx: 1%; KB-V1 MDR tox: 9.2µM*; MCF10A rerep: 27%; SW480 rereplic: inconclusive; HT1080NT lethal: 3%

Results for CN(C)S(=O)(=O)c1cccc(NC(=O)c2cc(-c3cccs3)nn2-c2ccccc2)c1 ?
KB-3-1 tox: inactive; HT1080 IDH1KD tx: 2%; KB-V1 MDR tox: 5.8µM*; MCF10A rerep: inconclusive; SW480 rereplic: inconclusive; HT1080NT lethal: 4%

How did COC(=O)c1sc(N2C(=O)C(O)=C(C(=O)c3ccc(C)o3)C2c2ccco2)nc1C (stereo not drawn) do in these assays?
KB-3-1 tox: inactive; HT1080 IDH1KD tx: 9%; KB-V1 MDR tox: inconclusive; MCF10A rerep: 3%; SW480 rereplic: -10%; HT1080NT lethal: 1%

What do the screens show for `Cc1cc(F)ccc1NC(=O)CN1C(=O)CCc2cc(S(=O)(=O)N3CCOCC3)ccc21`?
KB-3-1 tox: inactive; KB-V1 MDR tox: inactive

Results for CC1CCN(CC(O)Cn2c3ccccc3c3ccccc32)CC1 (stereo not drawn) ?
KB-3-1 tox: inactive; HT1080 IDH1KD tx: -25%; KB-V1 MDR tox: inconclusive; MCF10A rerep: 7%; SW480 rereplic: 0%; HT1080NT lethal: -26%

What do the screens show for `O=C(Cc1ccc(Cl)cc1)Nc1nnc2n1CCS2`?
KB-3-1 tox: inactive; KB-V1 MDR tox: inactive

What do the screens show for `Cc1ccc2nc(-c3ccc(NC(=O)CN4C(=O)c5ccccc5C4=O)cc3)sc2c1`?
KB-3-1 tox: inactive; HT1080 IDH1KD tx: 18%; KB-V1 MDR tox: inconclusive; MCF10A rerep: 16µM*; SW480 rereplic: 21µM*; HT1080NT lethal: 2%

Results for CC(=O)Nc1ccc(NC(=O)CC2Sc3ccccc3NC2=O)cc1 (stereo not drawn) ?
KB-3-1 tox: inactive; KB-V1 MDR tox: inconclusive

Results for O=C(NCCCOc1cccc(CN2CCCCC2)c1)c1ccc(Cl)c(Cl)c1 ?
KB-3-1 tox: inactive; HT1080 IDH1KD tx: 23µM*; KB-V1 MDR tox: inactive; MCF10A rerep: inconclusive; SW480 rereplic: 29µM*; HT1080NT lethal: 21µM*

How did O=C(O)C1C2CCC(C2)C1C(=O)NCCC1=CCCCC1 (stereo not drawn) do in these assays?
KB-3-1 tox: inactive; HT1080 IDH1KD tx: -3%; KB-V1 MDR tox: inactive; MCF10A rerep: -4%; SW480 rereplic: 0.52µM*; HT1080NT lethal: -5%

What do the screens show for `Cc1ccc(NC(=O)C2CCN(C(=O)c3cnn(-c4ccccc4)c3-n3cccc3)CC2)cc1`?
KB-3-1 tox: inconclusive; KB-V1 MDR tox: inactive

What do the screens show for `CN(C(=O)CN1C(=O)S/C(=C\c2cccc(Cl)c2)C1=O)C1CCS(=O)(=O)C1` (stereo not drawn)?
KB-3-1 tox: inactive; HT1080 IDH1KD tx: -2%; KB-V1 MDR tox: inactive; MCF10A rerep: 23µM*; SW480 rereplic: -3%; HT1080NT lethal: -6%

Results for Cc1cc(=O)n(C)c(=O)n1CCCCOc1cccc([N+](=O)[O-])c1 ?
KB-3-1 tox: inactive; HT1080 IDH1KD tx: -4%; KB-V1 MDR tox: inactive; MCF10A rerep: -3%; SW480 rereplic: -3%; HT1080NT lethal: -10%

How did CN(C)c1ccc(-c2nc3cnccn3c2Nc2cccc(C(F)(F)F)c2)cc1 do in these assays?
KB-3-1 tox: inactive; KB-V1 MDR tox: inactive

What do the screens show for `COc1ccc(C(=O)NC(C(=O)NCc2ccccc2OC)C(C)C)cc1` (stereo not drawn)?
KB-3-1 tox: inactive; HT1080 IDH1KD tx: 8%; KB-V1 MDR tox: inactive; MCF10A rerep: 0.92µM*; SW480 rereplic: -44%; HT1080NT lethal: 7%

What do the screens show for `CC(C)CCNC(=O)C12CN(Cc3ccccc3)CC1C(c1ccc([N+](=O)[O-])cc1)=NO2` (stereo not drawn)?
KB-3-1 tox: inconclusive; HT1080 IDH1KD tx: -13%; KB-V1 MDR tox: inactive; MCF10A rerep: -7%; SW480 rereplic: -2%; HT1080NT lethal: -7%

What do the screens show for `O=C1C2=C(NC(=S)NC2c2ccc(Cl)cc2)NC(c2ccc(Cl)cc2)N1c1ccc(Cl)cc1` (stereo not drawn)?
KB-3-1 tox: 16µM*; HT1080 IDH1KD tx: inconclusive; KB-V1 MDR tox: inconclusive; MCF10A rerep: inconclusive; SW480 rereplic: inconclusive; HT1080NT lethal: inconclusive

How did Cc1ccc(Cn2c(SCc3ccc(C(=O)O)cc3)nc3cccnc32)cc1 do in these assays?
KB-3-1 tox: inactive; KB-V1 MDR tox: inactive

Results for COc1cccc(NCc2nnc(SC(C(=O)N(C)C)c3ccccc3)n2C2CCCCC2)c1 (stereo not drawn) ?
KB-3-1 tox: inactive; KB-V1 MDR tox: inactive

Results for CCCn1cnnc1CNC(=O)[C@H]1O[C@@H](n2ccc(=O)[nH]c2=O)[C@H](O)[C@@H]1O ?
KB-3-1 tox: inactive; HT1080 IDH1KD tx: 1%; KB-V1 MDR tox: 18µM*; HT1080NT lethal: -3%

Results for CCc1ccc(S(=O)(=O)ON2C(=O)c3ccccc3C2=O)cc1 ?
KB-3-1 tox: inactive; HT1080 IDH1KD tx: -25%; KB-V1 MDR tox: inactive; MCF10A rerep: 18µM*; SW480 rereplic: inconclusive; HT1080NT lethal: -24%

Results for CCOc1ccc(Nc2nc(N3CCOCC3)nc(N3CCOCC3)n2)cc1 ?
KB-3-1 tox: inactive; HT1080 IDH1KD tx: 0%; KB-V1 MDR tox: inactive; MCF10A rerep: -8%; SW480 rereplic: -1%[9.22 µM]; HT1080NT lethal: 0%
